Source: PubChem BioAssay AID720595 (Broad Institute, 2013)
Entries with a potency or affinity are not part of this list. A number with no mark means an inactive call. The source made the active and inactive calls.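 How the source made its calls: active means every repeat test gives a fitted half-maximal cytotoxic concentration no higher than twice the top valid dose; inconclusive means repeats disagree, or a flat partial loss or poor fit; inactive means the rest, including signal rising instead.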

Experiment: ATP-based viability loss in HEK293T cells – cell-based, CellTiter-Glo luminescence, dry powder, set 2, cytotoxicity control, dose response (AID 720595)
Conditions: 72 h; series mostly up to 26 µM; activity change, negative = cytotoxicity: at the top concentration

Question: Which “activity change, negative = cytotoxicity” value does the source give for `O=C(CSc1ccc(-c2ccccn2)nn1)N1CCCC1` here?
Answer: 6.61%

Question: With `Cc1ccc(C(=O)Nc2nc(-c3ccccn3)cs2)cc1S(=O)(=O)N1CCOCC1` as the compound, how does the “activity change, negative = cytotoxicity” value read?
Answer: 3.37%

Question: For `Cc1ccc(C(=O)Nc2nc(-c3ccccc3)cs2)o1`, which “activity change, negative = cytotoxicity” value is on record?
Answer: -2.19%

Question: For `CC1CCN(S(=O)(=O)c2ccc(C(=O)Nc3nnc(-c4cccs4)o3)cc2)CC1`, which “activity change, negative = cytotoxicity” value is on record?
Answer: -32.3%

Question: With `CC(C)Cc1nnc(NC(=O)c2cccc(S(=O)(=O)N3CCOCC3)c2)s1` as the compound, how does the “activity change, negative = cytotoxicity” value read?
Answer: -10.6%

Question: For `O=C(CSc1ccc(-c2ccccn2)nn1)Nc1nccs1`, which “activity change, negative = cytotoxicity” value is on record?
Answer: -2.19%

Question: With `c1ccc(-c2nc(-c3ccncc3)n[nH]2)nc1` as the compound, how does the outcome read?
Answer: inactive

Question: Which “activity change, negative = cytotoxicity” value does the source give for `CC1CCN(S(=O)(=O)c2ccc(C(=O)Nc3nnc(-c4ccno4)o3)cc2)CC1` here?
Answer: 8.24%

Question: Which “activity change, negative = cytotoxicity” value does the source give for `O=C(Nc1nc(-c2ccncc2)cs1)c1cccc(S(=O)(=O)N2CCOCC2)c1` here?
Answer: -2.67%

Question: For `COc1ccc(-c2nnc(NC(=O)c3ccc(S(=O)(=O)N4CCC(C)CC4)cc3)o2)cc1`, which “activity change, negative = cytotoxicity” value is on record?
Answer: 0.53%

Question: Which “activity change, negative = cytotoxicity” value does the source give for `Nc1nc(-c2ccccn2)nc(N)c1Cc1ccc(Cl)cc1Cl` here?
Answer: -26.5%

Question: For `O=C(Nc1nnc(C2=COCCO2)o1)c1ccc(S(=O)(=O)N2CCCCC2)cc1`, which “activity change, negative = cytotoxicity” value is on record?
Answer: -13.1%

Question: For `CC1CC(C)CN(S(=O)(=O)c2ccc(C(=O)Nc3nnc(C4=COCCO4)o3)cc2)C1` (centres undefined), which “activity change, negative = cytotoxicity” value is on record?
Answer: 10.9%

Question: With `Cc1c(C(=O)N(C)C)sc2nc(-c3ccccn3)[nH]c(=O)c12` as the compound, how does the “activity change, negative = cytotoxicity” value read?
Answer: -16.1%

Question: For `CC1CCN(S(=O)(=O)c2ccc(C(=O)Nc3nnc(C4CC4)o3)cc2)CC1`, which “activity change, negative = cytotoxicity” value is on record?
Answer: -30.8%

Question: Which “activity change, negative = cytotoxicity” value does the source give for `FC(F)(F)c1cc(-c2nn[nH]n2)cc(C(F)(F)F)c1` here?
Answer: 16.9%

Question: Which “activity change, negative = cytotoxicity” value does the source give for `Cc1ccc(S(=O)(=O)CCc2nnc(NC(=O)c3ccccc3)s2)cc1` here?
Answer: 3.04%

Question: With `CC1CCN(S(=O)(=O)c2ccc(C(=O)Nc3nnc(-c4ccccn4)o3)cc2)CC1` as the compound, how does the “activity change, negative = cytotoxicity” value read?
Answer: 0.61%

Question: With `Cc1cccc(NC(=O)CSc2ccc(-c3ccccn3)nn2)c1C` as the compound, how does the “activity change, negative = cytotoxicity” value read?
Answer: -22%

Question: Which “activity change, negative = cytotoxicity” value does the source give for `Cc1nnc(NC(=O)c2ccc(S(=O)(=O)N3CCCCC3)cc2)o1` here?
Answer: 3.22%

Question: For `COC(=O)c1ccc(NC(=O)CSc2ccc(-c3ccccn3)nn2)cc1`, which “activity change, negative = cytotoxicity” value is on record?
Answer: -7.07%

Question: With `O=C(Nc1nc(-c2ccccn2)cs1)c1ccc(S(=O)(=O)N2CCOCC2)cc1` as the compound, how does the “activity change, negative = cytotoxicity” value read?
Answer: 13.6%

Question: For `O=C(CSc1ccc(-c2ccccn2)nn1)NC1CCCCC1`, which “activity change, negative = cytotoxicity” value is on record?
Answer: -7.59%

Question: With `O=C(Nc1nc(-c2ccncc2)cs1)c1ccco1` as the compound, how does the “activity change, negative = cytotoxicity” value read?
Answer: 5.54%
